GALC G270D act: enhancers of human galactocerebrosidase G270D mutant activity in cells; P54803; 145M-Twi-hGALC-G270D cells (Twitcher mouse brain line with human GALC G270D), HMU-beta-Gal fluorescence, 48 h; AID 1159614; actives 0.1% (n = 45,000); Potency, µM (series often up to 57.5 µM), hits mostly activators; note: nearly all actives have a fitted effect of over 65% in size
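Mutant human GALC (G270D), stably expressed in a Twitcher mouse brain cell line lacking endogenous GALC, is measured in live-treated cells via 6-hexadecanoylamino-4-methylumbelliferyl-β-galactoside hydrolysis (0.1 mM final, pH 5.2) with fluorescent detection.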
NTMT1 inh: NTMT1 methyltransferase inhibition; Q9BV86; NTMT1 MTase-Glo SAH luminescence, purified enzyme; Potency, µM (highest dose often 114 µM), actives largely listed as inhibitors; actives 2.5% (n = 59,000); note: nearly all actives have a fitted effect of over 65% in size
Target sequence (Q9BV86 whole entry, looked up): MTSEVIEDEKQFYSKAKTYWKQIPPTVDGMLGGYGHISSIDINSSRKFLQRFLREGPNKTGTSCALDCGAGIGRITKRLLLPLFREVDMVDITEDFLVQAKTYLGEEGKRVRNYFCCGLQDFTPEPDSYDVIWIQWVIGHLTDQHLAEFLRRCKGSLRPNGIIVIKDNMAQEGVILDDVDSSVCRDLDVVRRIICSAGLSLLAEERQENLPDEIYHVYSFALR
p53null 32C tox: kills p53 null cells at the permissive temperature | H1299-neo p53 null cells, ATP luminescence, 24 h, 32C | Potency, µM (doses to about 46.1 µM), usual class: cytotoxic | actives 0.62% (n = 55,000) | AID 903; note: nearly all actives have a fitted effect of over 55% in size
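H1299-neo (p53 null) cells, 600/well, treated 24 h at 32C with compound up to 46 uM; ATPlite luminescence viability, normalized to DMSO and 100 uM tamoxifen; AC50 by Hill fit.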
p53null 39C kill: kills p53 null cells at the nonpermissive temperature; H1299 p53-null (neo) cells, 39C, ATPlite viability, 24 h; AID 904; Potency, µM (top dose mostly 46.1 µM), actives largely listed as cytotoxic; actives 0.97% (n = 55,000); note: nearly all actives have a fitted effect of over 50% in size
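Luminescent ATP signal reported cell survival after H1299 lines (neo, p53 null; or p53 A138V) received up to 46 uM compound and 24 hr incubation at 39C.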
FH mod: Identification of activators of human fumarate hydratase by quantitative high-throughput screening; Fumarate hydratase, mitochondrial (Homo sapiens), P07954; FH coupled MDH/diaphorase resazurin fluorescence, 15 min; Potency, µM (doses to about 79.9 µM), most hits filed as inhibitors; actives 0.22% (n = 54,000); note: the screen sought activators but most active calls are inhibition curves; nearly all actives have a fitted effect of over 45% in size
Numbers stand for hits; n = inactive; u = inconclusive; x = not tested or not shown; ! = not active in a repeat; [ ] = remark or other dose. Only a selection was taken, and hits are over-represented in it overall. Calls come from the whole dose curve; as a rule, active = well fitted curve in the direction sought with a large enough effect; inconclusive = small, poorly fitted or top-dose-only effect, or another doubt; inactive = no such curve, though single readings can be large; an effect the other way counts as inactive or inconclusive.

SMILES	GALC G270D act	NTMT1 inh	p53null 32C tox	p53null 39C kill	FH mod
CCCc1cc(C(=O)N[C@H](Cc2ccc(-c3cccc(OC(F)(F)F)c3)nc2)C(=O)N[C@@H]2CCNC2)sc1C	x	56µM	x	x	x
CC1CC2OC3(OC2C(C)(C)O)C1C1(C)CCC24CC25CCC(O[C@@H]2OC[C@@H](O)[C@H](O)[C@H]2O)C(C)(C)C5CC=C4C1(C)C3O (some centres not stated)	x	n[12.6 µM]	x	x	n
CCCCN(CCCNC(=O)c1cc(Nc2cccc(SC)c2)nc2ccccc12)Cc1ccccc1	n	n	n	5.62µM	u
Cc1ccc(NC(=O)c2oc3ccc4c(c3c2C)C(=O)CC(C)(C)O4)c(C)c1	n	n	n	n	n
Cc1cccc(NC(=O)CSc2ncc(-c3ccc(Br)cc3)[nH]2)c1	n	n	n	20µM	n
N#C/C(=C\c1ccc(-c2ccc(C(=O)O)cc2)o1)C(=O)Nc1ccccc1C(=O)O	n	n	n	n	14.1µM
Cc1ccc(-c2nnc(Nc3cccc(Br)c3)c3ccccc23)cc1S(=O)(=O)N1CCN(C)CC1	n	n	n	n	n
CCOc1cc2ncc(C#N)c(Nc3ccc(F)c(Cl)c3)c2cc1NC(=O)C=CCN(C)C	x	3.83µM	x	x	n
CC(=O)Nc1ccc(NC(=O)c2oc3ccc4c(c3c2C)C(=O)CC(C)(C)O4)cc1	n	n	4µM	3.2µM	n
C=C1/C(=C/C=C2\CCC[C@]3(C)[C@@H]([C@H](C)/C=C/[C@H](O)C4CC4)CC[C@@H]23)C[C@@H](O)C[C@@H]1O	x	n	x	x	n
C[C@@H]1CCC/C=C/[C@H]2CC(=O)C[C@@H]2[C@@H](O)/C=C/C(=O)O1	x	n	x	x	n
O=C(Nc1nnc(-c2ccncc2)s1)Nc1ccc(Cl)c2ccccc12	x	n	x	x	x
O=C(O)C1CCC(C(=O)Nc2ccc([S+](=O)([O-])Nc3nccs3)cc2)CC1 (configuration not stated)	x	n	x	x	x
C=C1[C@H](OC(=O)/C=C(\C)CC)C[C@@H](C(C)C)[C@@H]2[C@H]([C@@H](C)OC(C)=O)C(=O)C[C@@H]12	x	n	x	x	x
COc1ccc(-c2cnc3ccc(NCc4ccc(S(N)(=O)=O)cc4)nn23)cc1OC	x	u	x	x	n
COc1cc(O)c2c(=O)c(O)c(-c3ccc(O)c(O)c3)oc2c1	x	25.1µM	x	x	n
Cc1ccc2oc(-c3ccc(NC(=O)CCC(=O)O)cc3)nc2c1	n	n	12.6µM	u	n
Oc1ccc(C2CCN(c3ccnc4ccccc34)CC2)cc1O	x	10µM!	x	x	n
CCOC(=O)c1c(NC(=O)c2cc(-c3cccc(Cl)c3)on2)sc(C)c1C	x	x	n	n	x
O=C1CCCC2CC(Nc3nc4ccccc4o3)CC(c3ccccc3)C12 (configuration not stated)	x	n	x	x	x
Cc1ccc(NC(=O)c2c(NC(=O)C(F)(F)F)sc3c2CCCCC3)cc1	n	n	u	u	u
O=C1NC(=O)C(c2c[nH]c3ccccc23)=C1c1c[nH]c2ccccc12	x	11.2µM	x	x	n
Cc1cccc(C(=O)Nc2cccc(C(=O)OCc3cc(=O)n4nc(C(C)C)sc4n3)c2)c1	n	n	n	n	n
CC(C)c1nc(-c2ccc(NC(=O)Nc3cccc(C(F)(F)F)c3)c3ccccc23)c2c(N)nccn12	x	n	x	x	n
CCC(C(=O)NC1CCCCC1)n1c(SCc2cccc(C)c2)nc2ccncc21 (configuration not stated)	n	n	12.6µM	7.94µM	n
SMILES	GALC G270D act	NTMT1 inh	p53null 32C tox	p53null 39C kill	FH mod
COc1ccccc1NC(=O)c1cc2cc3ccc(OC)c(Cl)c3nc2s1	n	40µM	n	n	n
Cc1ccc(CNc2nc(-c3ccccc3C(F)(F)F)nc3ccccc23)s1	x	n	x	x	x
CN(C)CC=CC(=O)Nc1cc2c(Nc3ccc(F)c(Cl)c3)ncnc2cc1O[C@H]1CCOC1	x	21.5µM	x	x	n
CCc1cccc(C)c1NC(=O)CCS(=O)(=O)c1ccc2c(c1)oc(=O)n2C	n	39.8µM	n	n	n
CCCN(CCC)CCNC(=O)c1cc(-c2ccc(Br)s2)nc2ccccc12	n	n	n	n	n
CCc1ccccc1N(CC)C(=O)c1cc2c(s1)-c1ccccc1SC2	n	n	n	13µM	u
O=C(CSc1nccn1Cc1ccc(Cl)cc1)Nc1nc2ccccc2s1	n	n	n	14.1µM	n
COc1cccc(CNc2nc3ccccc3n2CCN2CCCCC2)c1OC	x	x	n	n	x
Cc1c(P(=O)(c2ccccc2)c2ccccc2)c2ccccc2n1C	x	79.4µM	x	x	x
CC(=O)Nc1sc2c(c1-c1ccc(N3CCN(C)CC3)cc1)CCNC2	x	n	x	x	x
CC(=O)O[C@@H]1CC2C(/C=C(\C)C(=O)[C@@]3(O)C[C@@H](C)[C@H](OC(=O)c4ccccc4)C3/C=C/1C)C2(C)C (some centres not stated)	x	n	x	x	n
Cc1ccc(NC2=C/C(=N\S(=O)(=O)c3cccs3)c3ccccc3C2=O)c(C)c1	x	x	3.55µM	3.55µM	x
FC(F)(F)c1ccccc1-c1nc(NCc2ccccc2)c2ccccc2n1	x	n	x	x	x
CC(C)C(C(=O)N1CCCC1C(=O)O)N(C)C(=O)C(O)Cc1ccccc1 (configuration not stated)	x	n	x	x	n
C=C1CC[C@@]2(OC1)O[C@H]1CC3[C@@H]4CC=C5C[C@@H](O)C[C@@H](O[C@@H]6OC[C@H](O)[C@H](O)[C@H]6O[C@@H]6O[C@@H](C)[C@H](O)[C@@H](O)[C@H]6O)[C@]5(C)C4CC[C@]3(C)[C@H]1[C@@H]2C (some centres not stated)	x	n[12.6 µM]	x	x	n
CCN(CC)CCNC(=O)c1ccc2c(=O)n3nc(Nc4cccc(Cl)c4C)sc3nc2c1	n	u	u	20µM	n
Cc1cc(Cl)ccc1NC(=O)Cn1nc(C)c2c(C)n(-c3ccccc3)nc2c1=O	n	50µM	n	n	n
COc1ccc2nc(-c3ccc(N)cc3)[nH]c2c1	x	x	12.6µM	u	x
COc1ccc(Cl)cc1NC(=O)c1cc2c(=O)n3ccccc3nc2s1	n	u	n	13µM	n
Cc1ccsc1/C=C/C1=NCCCN1C	n	12.6µM	x	x	n
CCOC(=O)c1ccc(NC(=O)c2oc3ccc4c(c3c2C)C(=O)CC(C)(CC)O4)cc1 (configuration not stated)	n	n	u	3.2µM	n
COc1cc2c(NC3CCN(C4CCCCC4)CC3)nc(N3CCCN(C(C)C)CC3)nc2cc1OCCCN1CCCCC1	x	20µM	x	x	x
CN(CC[C@@H](Oc1ccc(C(F)(F)F)cc1)c1ccccc1)CC(=O)O	x	x	x	x	n
O=c1c(O)c(-c2ccc(O)c(O)c2)oc2cc(O)ccc12	x	50.1µM!	x	x	27.3µM![activator]
Cc1ccc(Cn2ccn(CC(=O)Nc3c(C)cc(C)cc3C)c(=O)c2=O)cc1	n	50.1µM	n	n	n
C=C1CCN([C@H](C)[C@](O)(Cn2cncn2)c2ccc(F)cc2F)CC1	x	n	x	x	n
